FBA Mtb inh – inhibitors of M. tuberculosis fructose-bisphosphate aldolase; purified M. tuberculosis FBA, fluorescence read-out; inhibition, % at 1 µM; 360,000 tested, 2.3% active; in the data active = inhibition above about 27%;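 note: 0% = vehicle and 100% = reference inhibitor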
Target sequence (P9WQA3 whole entry, looked up): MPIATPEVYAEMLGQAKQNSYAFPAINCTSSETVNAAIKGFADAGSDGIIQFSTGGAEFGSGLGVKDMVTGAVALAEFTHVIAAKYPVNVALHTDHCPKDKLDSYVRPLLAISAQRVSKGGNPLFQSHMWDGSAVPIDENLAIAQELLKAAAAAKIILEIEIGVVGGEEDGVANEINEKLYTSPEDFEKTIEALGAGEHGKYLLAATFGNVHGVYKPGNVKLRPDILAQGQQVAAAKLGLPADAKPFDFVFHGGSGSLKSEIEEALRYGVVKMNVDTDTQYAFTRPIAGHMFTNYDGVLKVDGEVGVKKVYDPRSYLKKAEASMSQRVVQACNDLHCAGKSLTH
SARS 3CLpro inh – SARS-CoV 3CLpro protease inhibition; P0C6X7; recombinant SARS-CoV 3CLpro, quenched FRET peptide cleavage; inhibition, % at 6 µM; 290,000 tested, 0.14% active; AID 1706; in the data active = inhibition above about 12%
GDH-TPI counter – counter-screen for M. tuberculosis FBA inhibitors: GDH-TPI coupled enzymes | 360,000 tested, 1.2% active | inhibition, % at 4.8 µM | GDH-TPI coupled enzyme counterscreen, NADH absorbance;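 note: 0% = DMSO wells and 100% = wells lacking the enzyme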
VHR inh abs – blocks human VHR1 dual specificity phosphatase. P51452. recombinant VHR phosphatase, pNPP absorbance. inhibition, % at 13.3 µM. 290,000 tested, 0.52% active. AID 1654; in the data active = inhibition above about 50%
RecA intein inh – Mtb RecA intein splicing inhibition. inhibition, % (test concentration not listed). 290,000 tested, 0.75% active. AID 2221. P9WHJ3. cell-free RecA intein splicing, fluorescence; in the data active = inhibition above about 30%;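 note: 0% = vehicle wells and 100% = reference inhibitor control wells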
CCHF vOTU inh-1 – CCHFV vOTU protease inhibition; Pep-AMC fluorescence; inhibition, % at 11.5 µM; 370,000 tested, 0.55% active; AID 651958; note: 0% = vehicle wells with enzyme and 100% = no enzyme wells
CCHF vOTU inh-2 – CCHFV vOTU protease inhibition, confirmation; shares compounds with CCHF vOTU inh-1; Recombinant CCHFV vOTU, Pep-AMC fluorescence; inhibition, % at 11.5 µM; 1,900 tested, 17% active
* = called active by the depositor; . = not tested or not shown. Most compounds without a hit are left out; they make up all but 4.7% or so of the library. Cut-off read from the data, not from the text of the source, unless noted: active = inhibition above about 30%; inactive = the rest.

SMILES	FBA Mtb inh	SARS 3CLpro inh	GDH-TPI counter	VHR inh abs	RecA intein inh	CCHF vOTU inh-1	CCHF vOTU inh-2
Cc1ccc(S(=O)(=O)NC(CCCNC(=O)OCc2ccccc2)C(=O)O)cc1 (configuration not stated)	.	.	.	.	.	17	.
COc1ccc(S(=O)(=O)N(C)C[C@@H]2Oc3cc(C#CC4CCCCC4)ccc3S(=O)(=O)N([C@@H](C)CO)C[C@@H]2C)cc1	2	.	16	.	.	32*	-8
O=C(COc1ccc2ccccc2c1)Nc1ccc2c3c(cccc13)CC2	1	6	18	20	-1	-3	.
COc1ccc(S(=O)(=O)N2CCC3(CC2)OCCN3S(=O)(=O)c2c(C)cc(C)cc2C)cc1	5	.	5	.	1	-18	.
Cc1ccc(NN=C2c3ccccc3-c3ccccc32)cc1	0	1	12	17	-1	35*	-11
Cc1ccc(C(O)c2ncc(-c3ccc(F)cc3)[nH]2)c(C)c1 (configuration not stated)	-1	.	-2	.	.	31*	-22
Cc1nc2ccc(S(=O)(=O)CCC(=O)NCCc3ccccc3)cc2s1	-1	.	-8	.	.	1	.
COCc1cc(CNC(=O)C2CCC(=O)N(Cc3cccc(OC)c3)C2)[nH]n1 (configuration not stated)	-3	4	1	21	-2	-7	.
Cc1cccc(C)c1-n1nnnc1C1c2ccccc2C(=O)N1CCCn1ccnc1 (configuration not stated)	.	.	.	.	.	5	.
N#Cc1c(-c2cccs2)nc(SCC(=O)c2cccs2)[nH]c1=O	1	7	12	13	3	31*	-3
O=C(NCc1ccccc1)c1nc2c(nnn2Cc2cccc(Cl)c2)c(=O)[nH]1	-2	1	-14	0	7	45*	7
Cc1ccccc1S(=O)(=O)N1[C@@H](c2ccc(Cl)cc2)C(C(=O)O)=CC[C@H]1c1ccc(Cl)cc1	3	.	8	.	.	32*	7
COc1ccc(C(=O)COC(=O)c2cccc(-n3cnnn3)c2)c(OC)c1	6	.	10	.	0	-3	.
CC(OC(=O)CC1CC2CCC1C2)C(=O)Nc1cccc(S(=O)(=O)N2CCOCC2)c1 (configuration not stated)	2	.	16	.	0	1	.
Cc1ccc(S(=O)(=O)/C=C2\OCc3ccccc32)cc1	.	.	.	.	.	0	.
O=C(CSc1nccn(-c2cccc(F)c2)c1=O)Nc1ccc(Cl)cc1F	2	5	0	16	.	-8	.
O=C(NCc1ccc(F)cc1)Nc1ccc(Cl)cc1	1	1	1	10	-2	0	.
CN1CCc2c(sc3c2c(=O)n(-c2ccccc2)c2nnc(SCc4ccccc4)n32)C1	3	-4	12	4	2	31*	-7
CC(=O)Nc1ccc(S(=O)(=O)NCC2CCN(C(=O)C(=O)c3cccs3)CC2)cc1	.	.	.	.	.	-1	.
Cc1ccc(S(=O)(=O)NC(=O)C2(C)CCN2C(=O)COc2ccc(Cl)cc2)nc1 (configuration not stated)	3	.	12	.	.	19	.
COc1ccc2[nH]c3c(c2c1)CCN1C(=O)C(CC(=O)NCCC2=CCCCC2)C[C@H](C(=O)N2CCOCC2)[C@@]31C (some centres not stated)	-2	.	0	.	.	2	.
COCCn1c(SCC(=O)NN2C(=O)NC(C)(c3ccccc3)C2=O)nnc1-c1ccncc1 (configuration not stated)	-1	.	-4	.	.	35*	-21
O=S(=O)(Nc1ccc(O)c2ncccc12)c1ccccc1F	2	.	10	.	.	62*	19
CCOC(=S)NC(=O)c1sc2ccccc2c1Cl	-2	-2	9	1	13	34*	-3
CCC(C)n1c(NC(=O)c2ccccc2)c(C#N)c2nc3ccccc3nc21 (configuration not stated)	18	-3	16	58*	-47	94*	68*
Nn1cnnc1N/N=C/c1ccccc1C(F)(F)F	-5	-2	-3	-1	4	69*	-11
CCCOc1ccc(N)cc1N	-1	2	7	32	30*	85*	22

Compound activity deposited in PubChem by several laboratories.
